Compound activity: PubChem, National Center for Advancing Translational Sciences (NCATS)
Rows were chosen to be rich in hits. Some 8.1% of all compounds tested hit in one or more screens of this group.
ClpP mod – qHTS Assay for Activators of ClpP. ATP-dependent Clp protease proteolytic subunit (Bacillus subtilis (strain 168)), P80244. purified B. subtilis ClpP, FRET peptide cleavage, 20 min. Potency, µM (doses to about 57.5 µM), inactives show at the top dose activity change, negative = active. 1.9% of 340,000 active; active = well fitted falling curve with a large enough effect; inconclusive = small, poorly fitted or top-dose-only effect; inactive = no such curve, though single readings can be large or run the other way; note: the source files actives as falling curves though it sought activators and does not explain the sign; nearly all actives have a fitted effect of over 65% in size
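Purified B. subtilis ClpP, 10 microg/mL final in Tris/HCl pH8 with KCl, BSA, glycerol and Tween-20, cleaved an Abz/nitrotyrosine-quenched decapeptide. Fluorescence (ex 320, em 430) was read at 0 and 20 min at room temperature. Delta was normalized to 5.8 microM ADEP and DMSO/no-enzyme controls.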
RORgamma inh – blocks mouse ROR gamma transcriptional activity. 5.4% of 310,000 active. AID 2551. Drosophila S2 Gal4-RORgamma UAS-luciferase reporter, 20 h. Potency, µM (titrated, usually from 53.6 µM), inactives show top-dose activity change, negative = inhibition, hits mostly inhibitors. P51450; note: % is set by controls: 0 for no effect and ±100 for the full control effect; nearly all actives have a fitted effect of over 60% in size
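Drosophila Schneider cells stably carrying a metallothionein-driven Gal4 DBD–ROR gamma fusion and a UAS-Photinus luciferase reporter were exposed to compound for 1 hr, then induced with copper sulfate (700 uM final) for 20 hr at ambient temperature before luminescence reading.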
Sfp PPTase inh – Sfp phosphopantetheinyl transferase inhibition | Q9F4F7 | Biochemical Sfp PPTase activity, qHTS | Potency, µM, for the others: largest response in the series, negative = inhibition, usual class: inhibitors | 3.5% of 310,000 active | AID 1490;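 note: the enzyme is Sfp with the accession as filed and its product quenches rhodamine fluorescence; 0% = enzyme reaction without inhibitor and -100% = no enzyme wells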
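With Hepes-Na pH 7.6 buffer containing 10 mM MgCl2, Sfp (15 nM) modified BHQ-2-YbbR (12.5 uM) using rhodamine-CoA (5 uM). Two reads 30 minutes apart at 525/598 nm yielded each well's rate.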
Epigenetic reg – epigenetic control regulation, reporter derepression; murine LDR cells, GFP reporter derepression, 30 h; Potency, µM (titrated, usually from 53.9 µM), for the others: at the highest dose GFP activation, usual class: activators; 0.2% of 280,000 active; note: % of control where 0% means no effect; nearly all actives have a fitted effect of over 60% in size
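Reporter derepression read as number of fluorescent GFP-positive objects, 20-120 um in size, counted by laser-scanning cytometer. Mouse LDR line with an epigenetically silenced CMV-GFP locus; compound incubation 30 h, 37 C.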
VP16 counter – Gal4-VP16 reporter inhibition counter-screen. Drosophila S2 Gal4-VP16 UAS-luciferase, luminescence, 20 h. Potency, µM (series often up to 53.6 µM), for inactives: top-dose activity, negative = inhibition, usual class: inhibitors. 3.5% of 310,000 active. AID 2546;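 note: Gal4-VP16 expression switched on by copper sulfate through the metallothionein promoter; % is set by controls: 0 for no effect and ±100 for the full control effect; nearly all actives have a fitted effect of over 50% in size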
PINK1 modulator – changes PINK1 expression. AID 624263. Potency, µM (doses to about 76.6 µM), for inactives: at the highest dose activation (PINK1 increase), most hits filed as activators. PINK1 immunofluorescence, high-content cytometry, 24 h. 0.2% of 410,000 active; active = well fitted activation curve with a large enough effect; inconclusive = small, poorly fitted or top-dose-only effect; cell line not stated here; note: % of control where 0% means no effect; nearly all actives have a fitted effect of over 65% in size
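Cells are seeded, rested 12 hours, then given compound at five concentrations or DMSO for 24 hours. After fixation, blocking and antibody staining, PINK1 amount and mitochondrial localization are scored; CCCP serves as control.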
Active calls of the source: *; ? = inconclusive; . = no result given; ! = not active in a repeat; [ ] = another dose, or the depositor's remark. Unless noted, calls come from the whole dose curve; as a rule, active = well fitted curve in the direction sought with a large enough effect; inconclusive = small, poorly fitted or top-dose-only effect, or another doubt; inactive = no such curve, though single readings can be large; an effect the other way counts as inactive or inconclusive. Potency is the fitted concentration of half-maximal effect.

SMILES | ClpP mod | RORgamma inh | Sfp PPTase inh | Epigenetic reg | VP16 counter | PINK1 modulator
COc1cc2c(cc1OC)CN(C(=S)Nc1ccc(Cl)cc1)CC2 | 2% | ? | 8% | 0% | -16% | 1%
CC(C)c1ccc(N2C(=O)CC(Sc3ncn[nH]3)C2=O)cc1 (stereo unspecified) | 1% | ? | 56µM* | 3% | ? | -1%
COc1ccc(C(=O)N/N=C/c2ccc(OC)c(COc3ccccc3)c2)cc1 | ? | 27% | 4% | . | 27% | 1%
Cc1[nH][nH]c(=O)c1C(c1ccc(-c2ccc(Cl)cc2Cl)o1)c1c(C)[nH][nH]c1=O | . | 32% | 50µM* | 2% | 2% | .
Cc1ccc(C(=O)NCC(c2cccs2)S(=O)(=O)c2cccs2)cc1 (stereo unspecified) | 0% | . | . | -3% | . | 2%
CCc1ccc(NC(=O)Cn2cnc3nc4c(cc3c2=O)CCCC4)cc1 | 0% | . | . | -2% | . | 2%
Cc1ccc(CNC(=O)CO/N=C/c2ccc(C(C)(C)C)cc2)cc1 | -2% | -7%[10 µM] | 11% | 3% | 7.9µM* | 11%
O=C(c1csc(Nc2cccc3ccccc23)n1)N1CCCC1 | -19% | ? | -27% | 0% | -17% | 1%
Cc1cc(=O)n2cccc(O)c2n1 | . | 0.89µM* | 56µM* | ? | 1.8µM* | 0%
COc1cc(NC2c3ncccc3C(=O)N2Cc2ccco2)cc(OC)c1 (stereo unspecified) | -1% | 28% | 45µM* | 1% | 1% | 15%[38.3 µM]
O=C(N/N=C/c1ccccn1)c1cc(-c2ccc(Br)s2)[nH]n1 | . | 18µM* | 7% | . | -28% | 3%
CCNC(=S)Nc1nc2c(cc1C(=O)OCC)CCCC2 | -2% | 0.56µM* | 1% | ? | 1.8µM* | -1%
O=C1C[C@H]2C=CCc3cccc(c32)CN1Cc1ccc(Cl)cc1 | -6% | . | . | . | . | .
O=C(N/N=C/C=C\c1ccco1)c1cccs1 | . | ? | 22µM* | -1% | ? | -3%
Cc1ccc2nc(SCC(=O)Nc3ccc4sc(C)nc4c3)c(C#N)cc2c1 | -1% | -43% | -3% | 5.6µM* | 2%[0.365 µM] | ?
CN(C)NC(=S)NC1(C)CCS(=O)(=O)C1 (stereo unspecified) | . | -40% | 89µM* | 1% | -2% | -2%
COC(=O)c1ccccc1NC(=O)/C=C/c1ccco1 | -3% | -15% | 50µM* | 0% | ? | 0%
CCOC(=O)c1c(N)c(C#N)c2n1CCCCC2 | -2% | -9% | 20% | 0% | 0% | -1%
COc1cccc(-c2cc(C(=O)N3CCOCC3)no2)c1 | . | ? | 7% | . | ? | 2%
Cc1nc2ccccc2c(=O)n1/N=C/c1ccc(O)c(O)c1O | 2% | -18% | 7.1µM* | . | 4% | -1%
COc1ccc(OC)c(C(Cc2ccnc3ccccc23)Cc2ccnc3ccccc23)c1 | -2% | . | . | . | . | 1%
COc1cc(OC)cc(C(=O)Nc2cccc3ccccc23)c1 | 0% | . | 9% | . | . | 2%
Cc1ccc(S(=O)(=O)c2nnn3c2nc(NC(C)C)c2sccc23)cc1 | -23% | . | . | 0% | . | 1%
COC(=O)c1ccccc1N/C=C1\CCc2c(c(C)nn2-c2ccccn2)C1=O | ? | 19% | 45µM* | 7% | 2% | 2%
CCN(CC)S(=O)(=O)c1cccc(C(=O)NC2CCCCC2)c1 | -2% | ? | 22% | -1% | 6% | -2%[38.3 µM]
SMILES | ClpP mod | RORgamma inh | Sfp PPTase inh | Epigenetic reg | VP16 counter | PINK1 modulator
Cc1ccccc1C(=O)NC(=S)Nc1ccccc1[N+](=O)[O-] | . | 6.3µM* | -9% | 0% | ? | 2%
COc1ccc(CNC(=O)C2CCN(S(=O)(=O)c3cccc4nonc34)CC2)cc1OC | 1% | . | . | 0% | . | 1%
CC(C)c1ccc(NC(=O)c2cc(S(=O)(=O)N3CCCCC3)cn2C)cc1 | 12% | . | . | -1% | . | 6%
COc1cc(C(=O)NCCNc2nc3c(C)c(C)ccc3cc2C#N)cc(OC)c1OC | -22% | 12%[1.91 µM] | -14% | . | 14% | 5%
O=[N+]([O-])c1ccc(/C=N/NC(=S)Nc2ccccc2F)o1 | 0% | 7.1µM* | -12% | 1% | 7.9µM* | -1%
O=C(N/N=C/C=C/c1ccco1)c1cccc([N+](=O)[O-])c1 | 1% | 5µM* | -21% | 0% | 10µM* | 7%
Cc1ccc[n+](CC(=O)/C=C2\N(C)c3ccccc3C2(C)C)c1 | 0% | ? | 7% | 0% | -13% | 1%
Cc1nc(S/C(=C/c2ccc(-c3cc(Cl)ccc3C)o2)C(=O)O)n[nH]1 | 0% | 24% | ? | -3% | 3% | -1%
Cc1c(Cl)cccc1NC(=S)N1CCN(Cc2ccc3c(c2)OCO3)CC1 | . | 11µM* | -3% | -1% | 14µM* | 7%
CCOC(=O)C1=C(N)Oc2cc(O)ccc2C1c1ccc([N+](=O)[O-])cc1 (stereo unspecified) | . | 9% | 25µM* | -1% | ? | 9%
O=S(=O)(c1ccccc1)N(Cc1ccccc1)c1ccccn1 | -1% | 22% | 7% | 0% | 10% | 1%
O=C(c1c(Cl)cccc1Cl)N1CCN(c2ccccn2)CC1 | 32µM* | -18% | 23% | -1% | -6% | 5%[38.3 µM]
Cc1ccc(O)c(Nc2nc3ccccc3c3nncn23)c1 | -2% | . | . | 1% | . | -2%
C[C@@H]1C=CCC(=O)OC[C@H](C)C(=O)OC[C@H]2O[C@H]1C=C[C@@H]2O | . | 4%[10 µM] | 20% | 0%[10.1 µM] | -1%[10 µM] | .
CCc1cc(C(=O)OC)c(NC(=O)CCC(=O)O)s1 | -6% | 33% | 20µM* | 2% | -6% | -1%
CCOc1ccccc1NC(=O)Nc1ccc2nc(N3CCN(C)CC3)cc(C)c2c1 | 11µM* | . | . | 3% | . | 14%
CCOC(=O)c1nn(-c2ccc(C)c(C)c2)c(=O)c2c(N)scc12 | -4% | -7% | 8.9µM* | -1% | 0% | 5%
CN(C)c1ccc(-c2ccncc2)cc1 | . | -17% | 24% | -1% | 14% | .
